# AHR act – AHR activators, primary screen, cell-based, luminescence, luciferase reporter, human. Aryl hydrocarbon receptor (Homo sapiens), P35869. AHR-responsive luciferase reporter cells. activation, % at 5 µM. actives 2.5% (n = 320,000). AID 2796, 2010; in the data active means activation above about 47%
# DAX1 inh – DAX1 (NR0B1) inhibitors, primary screen, cell-based, HEK293, Gal4-DAX1, luciferase luminescence; AID 504766, 2011; actives 0.99% (n = 340,000); HEK293 Gal4-DAX1 luciferase reporter; Nuclear receptor subfamily 0 group B member 1 (Homo sapiens), P51843; inhibition, % at 6.75 µM;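 active means inhibition above the mean over all tested compounds plus 3 SD, cut at about 4.2% in these data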;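 further: inhibition shows as a rise in luminescence from relieved DAX1 repression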
# Target sequence (P51843 207-470 limits assumed): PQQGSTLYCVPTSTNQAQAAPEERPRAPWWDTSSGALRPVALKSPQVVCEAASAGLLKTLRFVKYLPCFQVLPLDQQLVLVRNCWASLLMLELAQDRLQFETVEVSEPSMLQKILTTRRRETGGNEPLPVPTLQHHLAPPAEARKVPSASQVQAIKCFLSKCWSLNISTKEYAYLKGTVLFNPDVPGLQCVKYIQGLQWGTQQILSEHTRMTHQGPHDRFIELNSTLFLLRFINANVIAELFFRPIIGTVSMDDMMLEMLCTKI
# HSF-1 act – HSF-1 activators, primary screen, NIH3T3-HGL cells, MG132 stress, luminescence, single point; activation, % at 9 µM; AID 504408, 2011; actives 1.7% (n = 300,000); NIH3T3-HGL HSF-1 luciferase reporter, 8 h; 100% = twice DMSO control signal;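 active means mean replicate activation of at least 50% with a set share of replicates each reaching 50%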
# GAA850 FXN act – FXN promoter activators, primary screen, cell-based, luciferase luminescence, HEK293 lucGAA850 | HEK293 lucGAA850 FXN promoter luciferase reporter, 24 h; percent of 10 µM SAHA response | activation, % at 6 µM | actives 0.56% (n = 360,000);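 active means activation above the average of all compounds screened plus 3 SD, cutoff fixed separately per campaign, cut at about 7.5% in these data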
# HSF1 inh – HSF1 inhibitors in luciferase reporter cells, primary screen, cell-based, NIH3T3, luminescence; NIH3T3-HGL HSE-luciferase, MG132-induced, luminescence 8 h; active compounds read low; activity change, negative = inhibition, % at 7.5 µM (by protocol); actives 0.77% (n = 300,000);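 active means more than half of replicate wells show activity change below -50%, luminescence cut by over half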;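 further: luciferase reports HSF-1 transcriptional activity via heat shock element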
# Hits are given with their value; n = inactive; x = no result given. In the library only some 5.4% were active in any assay of this set; here they are far more common.
SMILES,AHR act,DAX1 inh,HSF-1 act,GAA850 FXN act,HSF1 inh
CC1CCN(S(=O)(=O)c2cc(C(=O)Nc3ccccn3)ccc2Br)CC1,n,n,n,n,n
CC(C)c1ccc2c(c1)[C@H]1OCC[C@H]1[C@@H](c1cccs1)N2,70.3,n,122.0,n,n
O=C(NCc1cccnc1)c1cc(C(=O)NCc2cccnc2)cc([N+](=O)[O-])c1,x,n,x,n,x
O=C1C2C3c4ccccc4C(c4ccccc43)[C@@H]2C(=O)N1c1nc(-c2ccccc2)cs1 (some centres undefined),n,5.0,n,n,n
COc1ccc(NC(=S)Nc2cc(-c3ccccc3)[nH]n2)cc1Cl,n,n,n,n,n
COc1ccccc1CCNC(=O)C(=O)NCC1OCCN1S(=O)(=O)c1ccc([N+](=O)[O-])cc1 (centres undefined),n,n,n,n,n
COc1ccc(C(C(=O)NC2CCCCC2)N(C(=O)CCl)c2ccc(Cl)cc2)cc1 (centres undefined),n,n,n,n,-85.6
COc1cc(OC)cc(C(=O)Nc2sc3c(c2C(N)=O)CCC3)c1,n,n,n,n,n
COc1cc(NC(=O)c2ccc(Cl)cc2)c(Cl)cc1NC(=O)c1cccnc1,53.3,n,n,n,n
Cc1ccc(F)cc1NC(=O)c1cnccn1,n,n,x,n,x
CCc1cc2c(=O)[nH]c(-c3ccccn3)nc2s1,n,n,215,n,n
COc1ccc(OCC(=O)Nc2ccc3c(c2)nc(CCN2CCCC2)n3C)cc1,n,n,n,n,n
CCOc1ccc(C(=O)Nc2nnc(C)s2)cc1OCC,50,n,n,n,n
Cc1c(NC(=O)c2ccc3nsnc3c2)cccc1[N+](=O)[O-],51.7,n,n,n,n
C=Cn1ccnc1CC(O)c1ccc(OC)cc1 (centres undefined),n,5.8,n,n,n
CSc1ncc(C(=O)Nc2ccc(Br)cn2)c(C)n1,x,n,n,n,n
COc1cccc(C(=O)/C=C2\NCCc3cc(OC)c(OC)cc32)c1,53,n,n,n,n
Oc1cnc2ccccc2c1CN1CCOCC1,n,n,n,n,n
O=C(CN1CCN(C(=O)C2CCCO2)CC1)Nc1ccc(Cl)c(Cl)c1 (centres undefined),n,n,n,n,n
N/C(=N\OC(=O)c1ccc([N+](=O)[O-])cc1Cl)c1ccccn1,n,n,n,n,n
Nc1nc(=O)n(C2CCCO2)cc1Br (centres undefined),x,n,x,n,x
Cc1ccc(-n2c(=S)[nH]c3c(oc4ccccc43)c2=O)cc1C,n,n,n,n,n
Cc1cc(NC(=O)c2ccc(Cl)cc2Cl)no1,n,6.7,n,n,n
CN(C)/C=N/c1nccc(-c2cccs2)n1,n,n,n,n,n
CCOC(=O)C1=C(C)NC(=O)C(C(N)=O)C12CCCC2 (centres undefined),n,5.1,n,n,n
SMILES,AHR act,DAX1 inh,HSF-1 act,GAA850 FXN act,HSF1 inh
CN(C)c1ccc(CC(=O)c2nc3ccccc3s2)cc1,n,n,55.7,n,n
COC(=O)C(c1ccccc1)C1(O)CC(C)N(C)CC1C (centres undefined),n,n,n,n,-76
OC(C1=CC(=Cc2ccncc2)c2ccccc21)c1ccncc1 (centres undefined),x,n,x,n,x
CSc1nc(N(C)C)c2ccccc2n1,n,n,n,n,n
O=c1[nH]c(-c2ccccc2)c(-c2ccccc2)nc1[N+](=O)[O-],n,n,n,n,n
COc1ccccc1C(O)(C(=O)N(NC(C)=O)c1ccccc1)c1ccccc1OC,x,n,n,n,-63
Cc1noc(C)c1NC(=O)Nc1ccc2c(c1)C(=O)N([C@H](C)CO)C[C@@H](C)[C@@H](CN(C)S(=O)(=O)c1cn(C)cn1)OCCCC[C@H](C)O2,x,n,x,n,x
O=C(Nc1cccc2ccccc12)OCc1ccccc1,x,n,x,n,x
COc1cccc(NC(=O)Cn2cnc3sc(C)c(S(=O)(=O)N4CCCCC4)c3c2=O)c1,n,n,n,n,n
CCOC(=O)N1CCN(S(=O)(=O)c2cc(Cl)c(OC)cc2Cl)CC1,n,n,70,n,n
CNC(=S)N(C)/N=C1/C(=O)N(Cc2c(Cl)cccc2Cl)c2ccccc21,n,n,x,n,x
O=C(NCc1csc(-c2cccs2)n1)C1CCCCC1,n,4.5,n,n,n
CCSc1nnc(NC(=O)c2nc(S(=O)(=O)Cc3ccc(F)cc3)ncc2Cl)s1,n,n,n,n,n
COc1cc(/C=C(\C#N)C(=O)NC2CCCCC2C)ccc1OS(=O)(=O)c1ccc(C)cc1 (centres undefined),n,n,64,n,n
CN(C)CCN1C(=O)C2C(C(=O)Nc3cc(Cl)cc(Cl)c3)C3C=CC2(O3)C1C(=O)NC1CCCCC1 (centres undefined),n,n,85,n,n
CC1=C(SCc2ccccc2)C(=O)c2ccccc2C1=O,x,n,x,n,x
Cc1nnc(NC(=O)c2sc3ccccc3c2Cl)s1,47.7,n,n,n,n
COc1ccccc1C(=O)NNC(=O)c1ccccc1,n,6.0,n,n,n
COc1cccc(-n2c(SCc3cc(=O)oc4cc(O)c(O)cc34)nc3ccccc3c2=O)c1,n,n,n,n,n
Cc1n[nH]c(C)c1S(=O)(=O)N(CC(=O)N1CCc2ccccc21)c1ccc(C(C)C)cc1,n,n,75,n,n
Nc1c(Cl)cc(C2=NCCn3c2c2ccc([N+](=O)[O-])cc2[n+]3[O-])cc1Cl,73,n,n,n,n
COc1ccccc1NC(=O)Nc1nc(CC(=O)Nc2ccc(F)c(F)c2)cs1,52,n,n,n,n
Cc1ccc(OCc2cc(C(=O)N(C)CCc3nc4ccccc4[nH]3)no2)cc1C,x,n,n,n,-88.4
CC(=N/O)/C(C)=N\NC(=O)c1ccccn1,n,n,n,n,-66
Cc1ccc(SCc2nc(N)nc(Nc3ccccc3C)n2)c(C)c1,n,n,n,n,n
SMILES,AHR act,DAX1 inh,HSF-1 act,GAA850 FXN act,HSF1 inh
COc1cc(/C=N/Nc2ccc(Cl)c(C(=O)O)c2)ccc1OC(=O)c1ccccc1F,n,n,n,n,n
C=CCn1c(O)c(N=NC(=S)Nc2ccc(OC)cc2)c2ccccc21,n,n,n,n,n
CCOC(=O)C(=O)c1csc(NC(=O)CCSc2ccc(C)cc2)n1,n,4.4,n,n,n
N#Cc1sc2nc(-c3ccccc3)cc(-c3ccco3)c2c1N,n,n,n,n,n
COc1ccc(C2C(C(=O)c3cccs3)=C(O)C(=O)N2CCN2CCOCC2)c(OC)c1 (centres undefined),n,n,n,n,n
CNC(=S)N(Cc1ccco1)Cc1cc2cc(OC)c(OC)cc2[nH]c1=O,n,n,57,n,n
COc1ccc(N2CCN(C(=O)CN(C)S(=O)(=O)c3cnc[nH]3)CC2)cc1,n,7.1,n,n,n
O=C1C2C3c4ccccc4C(c4ccccc43)C2C(=O)N1c1nc(-c2ccccc2)cs1 (centres undefined),n,n,n,n,n
CCN1C(=O)[C@H]2[C@H]3CN=C(SCC4CC4)N3[C@@](Cc3ccccc3)(C(=O)OC)[C@H]2C1=O,x,n,x,n,x
S=c1[nH]nc(-c2ccncc2)n1Cc1ccco1,n,n,n,n,-69.2

# Screening data (PubChem BioAssay)
